This passage reports fold change and outcome results from PubChem BioAssay AID1259240 (Keith Lab, Institute of Cancer Science, University of …, 2017).

A number with no mark means an inactive call. Active and inactive are the calls of the source. Rule as the data show it: active = fold change mostly below about -2 (no sharp cut-off); inactive = mostly above about -1.8.

The test in a line: TERT promoter activity modulators, primary screen, cell-based, luciferase reporter, human (AID 1259240). The following applies: A2780 TERT promoter luciferase reporter, 16 h; at 20 µM, fold versus average of vehicle-only wells. Background: Reporter assays use an easily measured gene product as a stand-in for the process of interest.
Turning to `CCNc1nc(C(=O)O)nc(N2CCOCC2)n1`, the fold change was -1.25. Take `O=C(NC1CCCC1)C1CCC(CNS(=O)(=O)c2cccc3nsnc23)CC1` (stereo not given): the fold change was -1.64. With `Fc1ccc(-c2ncc3ccccn23)cc1`, the fold change is 1.16. Take `Cc1noc(C(=O)N2CCN(c3ccccc3)CC2)c1Cl`: the fold change was -1.23. `O=C1CC(c2cc3c(cc2Cl)OCO3)c2cc3c(cc2N1)OCCO3` (stereo not given): the fold change was 1.12. For `O=C(CSc1nc(-c2ccco2)cc(C(F)(F)F)n1)NCc1cccnc1`, the fold change is -1.4. For `O=C1c2ccccc2-c2onc3c(N4CCCC4)cc(NCCN4CCCC4)c1c23`, the fold change was -1.05. Still for that read-out and setting: as for `Cn1nc(-c2ccc(C(=O)N3CCCC3)cc2)c2ccccc2c1=O`, the figure is 1.06; as for `COc1cc(Cl)cc(OC)c1NC(=O)Nc1ccc2snnc2c1`, -1.47. On the same count and under the same terms, as for `Cc1[nH]nc2c1C(c1ccccc1F)NC2=O` (stereo not given), the figure is -1.71. For `Cc1cc(C)c2c(=O)n(CC(=O)N3CCCC3)sc2n1`, the fold change was 1.19. In the case of `COc1cc2c(c(OC)c1)C(c1cccc3ccccc13)CC(=O)N2` (stereo not given), the fold change is -1.05.

For the compound `CCOC(=O)C1CCCN(c2c(N3CC(C)CC(C)C3)c(=O)c2=O)C1` (stereo not given), the fold change is -1.11. With `CN1C(=O)/C(=C/c2cn(CC(=O)N3CCCCC3)c3ccccc23)c2ccccc21`, the fold change was -1.35. Consider `Brc1ccc2c(c1)CN(Cc1ccc3c(c1)OCO3)CO2`, for which the fold change was -1.55.

On to `CN(CC(=O)NCc1cccs1)S(=O)(=O)c1ccc2c(c1)n(C)c(=O)c(=O)n2C`, for which the fold change was 1.51. Consider `COc1cc(OC)c(NC(=O)Nc2cc3sccc3n2C)cc1Cl`, for which the fold change is 1.13. Take `Cn1cnc2c(sc3nc(N4CCOCC4)c4c(c32)CC(C)(C)OC4)c1=O`: the fold change is 1.1.

Turning to `CCS(=O)(=O)Nc1ccc(C2=NN(S(=O)(=O)c3ccc(F)cc3)C(c3cccs3)C2)cc1` (stereo not given), the fold change was 1.07. On to `COc1cccc(NC2SC(=O)N(c3ccccc3)C2=O)c1` (stereo not given), for which the fold change is 1.28.

With `Cc1cc2c(cc1C)NC(c1nc3ccccc3[nH]1)C1=C(CC(C)(C)CC1=O)N2` (stereo not given), the fold change is -1.29. Turning to `O=C(c1ccc(CSCc2ccccc2F)o1)N1CCN(c2ccc(N3CCOCC3)nn2)CC1`, the fold change is 1.7. As to `O=C(NCc1cccnc1)c1cccc(NC2=NC3CS(=O)(=O)CC3S2)c1` (stereo not given), the fold change is -1.24. Still for that read-out and setting: as for `COC(=O)c1ccc(-c2ccc(/C=C3/NC(=O)N(c4ccccc4)C3=O)o2)cc1`, the figure is -2.59 (active). Turning to `CCOC(=O)C1=C(CS(=O)(=O)c2ccc(Cl)cc2)NC(=O)NC1c1ccc(OCC)cc1` (stereo not given), the fold change was 1.7. On the same count and under the same terms, as for `CCOC(=O)N1CCC(Nc2ccc3nncn3n2)CC1`, the figure is -1.14; as for `CCCCN(C)C(=O)Cn1ncc2c3ccccc3n(C)c2c1=O`, 1.16; as for `Cc1cc(C)cc(-c2nc(-c3cccnc3)no2)c1`, -2.32 (active). In the case of `COc1ccc(NC(=O)Nc2c(C)n(C)n(-c3ccccc3)c2=O)cc1`, the fold change is -1.33.

Consider `CCOC(=O)C(Sc1nnc(-c2c[nH]c3ccccc23)n1C)C(=O)OCC`, for which the compound was called inactive.

As to `Cc1nn(-c2cc(N3CCCCC3)ccc2N)c(=O)c2ccccc12`, the fold change was -1.45.

Turning to `N=C1C(c2nc3ccccc3c(=O)[nH]2)=C(O)CN1c1ccc(Cl)c(Cl)c1`, the outcome was active. As for `Nc1ncnc2c1nc1n2CC(O)CS1` (stereo not given), the fold change is -1.44. Still for that read-out and setting: as for `O=C(NCCN1CCCCCC1)C1CCC(CNS(=O)(=O)c2cccc3nsnc23)CC1` (stereo not given), the figure is -1.56. As to `O=C1OC(Nc2ccc(F)cc2)c2ccccc21` (stereo not given), the fold change is -1.21. As for `COC(=O)c1ccc(CSc2nc(-c3ccco3)cc(C(F)(F)F)n2)o1`, the fold change was -2.77 (active). As to `COCCNC(=O)Cn1cc(/C=C2/C(=O)N(C)c3ccccc32)c2cc(Br)ccc21`, the fold change is -1.01. With `O=c1/c(=C/c2ccco2)sc2nc(-c3ccco3)nn12`, the fold change was -1.71. Consider `COC(=O)CN1C(=O)C(O)(CC(=O)c2ccc(Br)cc2)c2ccccc21` (stereo not given), for which the fold change is -1.49. In the case of `O=c1cc(CSc2nnnn2-c2ccccc2)nc2nc[nH]n12`, the fold change is -2.26 (active).
